Experiment [1] can be described thus: A CellTox Green Cytotoxicity Assay to monitor cytotoxicity in HEK293 cells - 40 hour (AID 1224871). Also: nearly all actives have a fitted effect of over 45% in size. Also: potency is read from the fitted curve at half-maximal effect. In a few lines:
(§1)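 HEK293 cells, 600/well, were preincubated 5 hours and then exposed to compounds at 37 C for up to 40 hours. A cell-impermeant cyanine dye staining dead-cell DNA was read by fluorescence at 0, 8, 16, 24, 32 and 40 h time points.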

The nature of experiment [2]: qHTS RealTime-Glo MT Cell Viability Assay in HEK293 cells - 16 hour (AID 1224872). Also: nearly all actives have a fitted effect of over 50% in size. Also: potency is read from the fitted curve at half-maximal effect. In a few lines:
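Tox21 10K qHTS, HEK293, 600 cells/well, RealTime-Glo reagent co-dispensed with cells; 5 h preincubation, compound by pintool, 37 C, luminescence at 0–40 h.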

Experiment [3] in a line: qHTS RealTime-Glo MT Cell Viability Assay in HepG2 cells - 8 hour (AID 1224873). Also: nearly all actives have a fitted effect of over 55% in size. In a few lines: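 HepG2 cells mixed with RealTime-Glo MT reagents (NanoLuc plus cell-permeant prosubstrate) were seeded at 600 cells/well, incubated 5 h at 37 C/5% CO2, then pinned with compounds in DMSO; nonlytic luminescence tracked viability during 40 h treatment.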
The nature of experiment [4]: qHTS RealTime-Glo MT Cell Viability Assay in HEK293 cells - 40 hour (AID 1224874). Also: nearly all actives have a fitted effect of over 50% in size. Also: potency is read from the fitted curve at half-maximal effect. The conditions noted are these: RealTime-Glo luminescence; max response: stronger effect = lower value. An outline of the steps:
(§2)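 600 cells/well were plated with the nonlytic NanoLuc/prosubstrate reagent, pre-incubated 5 h, then given 23 nL of compound in DMSO. Incubation at 37 C for 40 h, with luminescence from viable-cell-reduced substrate read repeatedly from 0 h.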

A short description of experiment [5]: A CellTox Green Cytotoxicity Assay to monitor cytotoxicity in HEK293 cells - 24 hour (AID 1224875). Also: series mostly up to about 77 µM; nearly all actives have a fitted effect of over 45% in size. In a few lines:
as §1

Experiment [6] is described as follows: A CellTox Green Cytotoxicity Assay to monitor cytotoxicity in HepG2 cells - 16 hour (AID 1224876). Also: nearly all actives have a fitted effect of over 45% in size. Also: potency is read from the fitted curve at half-maximal effect. An outline of the steps: (§3)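 HepG2 cells, 600/well, preincubated 5 h with CellTox Green dye, then exposed to Tox21 compounds in DMSO at 37 C for up to 40 h. Dead-cell DNA fluorescence read at the indicated time point.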
Experiment [7] in a line: qHTS RealTime-Glo MT Cell Viability Assay in HepG2 cells - 32 hour (AID 1224877). Also: nearly all actives have a fitted effect of over 55% in size. In a few lines: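 Cells + NanoLuc/prosubstrate dispensed (600 cells/well) → 5 h at 37 C/5% CO2 → compounds in DMSO transferred → 40 h incubation at 37 C, luminescence read at 0, 8, 16, 24, 32, 40 h.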
Experiment [8] is described as follows: A CellTox Green Cytotoxicity Assay to monitor cytotoxicity in HepG2 cells - 40 hour (AID 1224879). Also: nearly all actives have a fitted effect of over 40% in size. Also: potency is read from the fitted curve at half-maximal effect. In a few lines: as §3
Experiment [9] is described as follows: qHTS RealTime-Glo MT Cell Viability Assay in HEK293 cells - 0 hour (AID 1224880). Also: top concentration of the series differs between compounds; nearly all actives have a fitted effect of over 45% in size. An outline of the steps: as §2
Experiment [10] is described as follows: A CellTox Green Cytotoxicity Assay to monitor cytotoxicity in HepG2 cells - 24 hour (AID 1224878). Also: nearly all actives have a fitted effect of over 45% in size. In a few lines: as §3

Among the data in PubChem BioAssay (Tox21) are Potency, max response and outcome values, retold here.

Values joined by “and” are separate entries in the source; they are usually repeats but may differ in a detail not shown here. Identical values can stand only once. Results filed as inconclusive are left out. Some compounds were tested as several samples or in several runs, with calls that do not always agree. Active and inactive are the calls of the source. Calls follow the shape of the dose curve; as a rule, active = well fitted curve in the direction sought with a large enough effect in the repeat runs; inconclusive = weak or mixed curves; inactive = no such curve, though single readings can be large; an effect the other way counts as inactive or inconclusive.
% is scaled to controls: 0 for no effect and ±100 for the full control effect.

With `C[Si](Cn1cncn1)(c1ccc(F)cc1)c1ccc(F)cc1`, the Potency in experiment [1] was 54.9 µM (active); in [2], 40.2 µM (active) and 21.9 µM (active); in experiment [4], 25.4 µM (active) and 21.9 µM (active); in experiment [6], 50.6 µM (active) and inactive; in experiment [8], 50.6 µM (active) and 49 µM (active). The Potency entry in experiment [3], in experiment [5] and in [7] was “inactive” each time.
Take `CC[N+]1(CCOC(=O)C(O)(c2ccccc2)c2ccccc2)CCCCC1`: the Potency entry in [1], in experiment [2], in experiment [3], in [5], in experiment [6] and in experiment [7] was “inactive” throughout. Besides, in experiment [8], the Potency entry is “inactive”. In addition, the max response in [4] is 4.06% (inactive). In experiment [9], the outcome was inactive.
`CCOP(=O)(O)C(N)=O`: the Potency entry in experiment [1], in experiment [2], in [3], in [5], in [6] and in experiment [7] was “inactive” in each case. The Potency entry in experiment [8] is “inactive”. The max response in [4] was 20.4% (inactive). Also, in experiment [9], the compound was called inactive.
For the compound `CCCN(CCC)C(=O)Cc1c(-c2ccc(Cl)cc2)nc2ccc(Cl)cn12`, the Potency result in experiment [1], in experiment [3], in [5], in experiment [6], in experiment [7] and in [10] was “inactive” each time. Further, the Potency in experiment [2] and in experiment [4] was 5.35 µM (active) each time. Also, the compound was called inactive in experiment [9].
With `CN1C(=O)CN=C(c2ccccc2)c2cc([N+](=O)[O-])ccc21`, the Potency entry in [1], in [2], in [3], in experiment [5], in experiment [6] and in experiment [7] was “inactive” each time. Also, the Potency entry in experiment [10] and in experiment [8] was “inactive” throughout. Further, in experiment [4], the max response was -12% (inactive). The outcome in experiment [9] was inactive.
Turning to `CCCCC1C(=O)NC(=O)N(C2CCCCC2)C1=O` (centres undefined), the Potency result in experiment [1], in experiment [2], in experiment [3], in experiment [5], in experiment [6] and in experiment [7] was “inactive” throughout. Moreover, the Potency entry in experiment [8] was “inactive”. The max response in experiment [4] was -0.655% (inactive). In addition, the call in experiment [9] was inactive.
Regarding `CCC1CCC(=O)O1` (centres undefined), the Potency result in experiment [1], in experiment [2], in [3], in experiment [5], in experiment [6] and in experiment [7] was “inactive” in each case. Also, the Potency entry in [8] is “inactive”. Further, the max response in experiment [4] is 8.21% (inactive).
Take `CCNC(=O)NC(=O)/C(C#N)=N/OC`: the Potency entry in [1], in experiment [2], in experiment [3], in [5], in experiment [6] and in [7] was “inactive” in each case. The Potency entry in [10] is “inactive”. The max response in [4] is 18.1% (inactive). Besides, the outcome in experiment [9] was inactive.
As to `CCSCc1ccccc1OC(=O)NC`, the Potency result in [1], in experiment [2], in experiment [3], in experiment [5], in experiment [6] and in [7] was “inactive” each time. Also, in [10], the Potency result is “inactive”. Further, the max response in experiment [4] was -1.43% (inactive). The compound was called inactive in experiment [9].
`NNCCO`: the Potency entry in experiment [1], in experiment [2], in experiment [3], in [5], in experiment [6] and in experiment [7] was “inactive” throughout. In addition, the Potency entry in experiment [10] is “inactive”. Also, the max response in experiment [4] was -1.69% (inactive). Besides, the compound was classed as inactive in [9].
In the case of `NP(N)(=O)NC(=O)c1ccc(F)cc1`, the Potency result in [1], in experiment [2], in experiment [3], in experiment [5], in experiment [6] and in experiment [7] was “inactive” each time. Besides, the Potency entry in experiment [8] is “inactive”. Further, the max response in experiment [4] is 1.36% (inactive). For the same compound, the result in experiment [9] was inactive.
Regarding `CCOP(=S)(S)OCC`, the Potency result in experiment [1], in [2], in experiment [3], in [5], in experiment [6] and in experiment [7] was “inactive” each time. The Potency result in experiment [10] was “inactive”. Moreover, the max response in [4] is 2.46% (inactive). For the same compound, the compound was classed as inactive in experiment [9].
In the case of `COC(=O)C1(O)c2ccccc2-c2ccccc21`, the Potency entry in experiment [1], in experiment [2], in experiment [3], in experiment [5], in experiment [6] and in experiment [7] was “inactive” in each case. The Potency entry in [10] is “inactive”. Further, the max response in experiment [4] was -22.2% (inactive). In addition, the outcome in experiment [9] was inactive.
Take `C#CC(O)(C=CCl)CC` (centres undefined): the Potency entry in experiment [1], in experiment [2], in experiment [3], in experiment [5], in experiment [6] and in [7] was “inactive” each time. Besides, the Potency result in experiment [8] was “inactive”. For the same compound, the max response in [4] is 10.1% (inactive). Also, the result in experiment [9] was inactive.
Regarding `CC(Oc1cc(Cl)c(Cl)cc1Cl)C(=O)O` (centres undefined), the Potency result in [1], in experiment [2], in experiment [3], in experiment [5], in experiment [6] and in experiment [7] was “inactive” each time. Besides, the Potency result in experiment [8] is “inactive”. Further, the max response in experiment [4] was 3.67% (inactive). The call in experiment [9] was inactive.
